Assay outcomes: PubChem, National Center for Advancing Translational Sciences (NCATS)
NPSR antag – qHTS Assay for Antagonists of the Neuropeptide S Receptor: cAMP Signal Transduction | Q6W5P4 | CHO-NPSR cells, cAMP TR-FRET, antagonist mode | Potency, µM (series often up to 38.3 µM), usual class: inhibitors | hit rate 1% among 220,000; also: nearly all actives have a fitted effect of over 50% in size
IMPase Li cell – qHTS Assay for Identifying the Cell-Membrane Permeable IMPase Inhibitors: Potentiation with Lithium. hit rate 0.35% among 210,000. Potency, µM (highest dose often 59.4 µM), actives largely listed as inhibitors. CHO-M1 cells, IP1 TR-FRET (IP-One), carbachol + lithium;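 also: IP1 builds up when IMPase is blocked and the TR-FRET signal falls; nearly all actives have a fitted effect of over 50% in size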
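CHO cells stably expressing M1 receptor (2000/well, cultured 16–30 h) treated 30 min at 37C with compound plus low lithium. Cytosolic IP1 by TR-FRET (665/620 ratio and 620 channel) after 10 min lysis; AC50 by Hill fit.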
PNC assembly inh – High Content Assay for Compounds that inhibit the Assembly of the Perinucleolar Compartment; PC3M PTB-GFP, PNC prevalence imaging, 16 h; active compounds read low; activity change (PNC), negative = inhibition, % at 10 µM; hit rate 3.1% among 140,000;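 active = readout at or below -70, meaning at least 70% loss of cells showing the perinucleolar compartment, a nuclear body marking cancer cells; inconclusive = readout between -30 and a set limit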
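PC3M cells stably expressing PTB-GFP, 750–1000 cells/well, treated 16 h at 37 °C with compound (23 nl of library stock), in duplicate. After paraformaldehyde fixation and Hoechst stain, imaged at 20x; PNC prevalence scored by image analysis.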
IMPase inh – qHTS Assay for Identifying the Cell-Membrane Permeable IMPase Inhibitors; Inositol monophosphatase 1 (Rattus norvegicus), P97697; CHO-M1 cells, IP1 accumulation, HTRF TR-FRET ratio; inhibition (IP1 accumulation), % at 46.1 µM; 120,000 tested, under 10 active; active = well fitted curve in the direction sought with a large enough effect in the signal ratio, not every such curve was filed as active; inconclusive = small, poorly fitted or top-dose-only effect, or a change in a side signal; inactive = no such curve, though single readings can be large or run the other way; the % refers to the signal ratio;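 also: cells stimulated with carbachol in lithium chloride buffer; higher means more IMPase inhibition seen as more IP1 and lower FRET ratio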
Target sequence (P97697 whole entry, looked up): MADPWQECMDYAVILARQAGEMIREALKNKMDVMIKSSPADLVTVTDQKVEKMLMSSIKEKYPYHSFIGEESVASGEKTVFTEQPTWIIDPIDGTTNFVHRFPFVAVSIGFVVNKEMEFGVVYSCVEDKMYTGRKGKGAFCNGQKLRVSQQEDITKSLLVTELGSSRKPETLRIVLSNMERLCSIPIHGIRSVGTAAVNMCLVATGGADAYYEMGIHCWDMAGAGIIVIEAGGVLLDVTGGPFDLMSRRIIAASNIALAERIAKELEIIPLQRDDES
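In this qHTS, compounds (final up to 46 uM) act on CHO-M1 cells that are then activated through the M1 receptor with carbachol, in pH 7.4 buffer containing 50 mM LiCl, for 30 min. IP1 accumulation is quantified by the IP-One immunoassay.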
ALDH1A1 block – qHTS Assay for Inhibitors of Aldehyde Dehydrogenase 1 (ALDH1A1); hit rate 7.3% among 220,000; Purified ALDH1A1, NADH fluorescence, propionaldehyde substrate; Potency, µM (titrated, usually from 75.3 µM), hits mostly inhibitors; active = well fitted inhibition curve with a large enough effect, not every such curve was filed as active; inconclusive = small, poorly fitted or top-dose-only effect, or another doubt; inactive = no such curve, though single readings can be large or run the other way
HPGD inh – qHTS Assay for Inhibitors of HPGD (15-Hydroxyprostaglandin Dehydrogenase) | 15-hydroxyprostaglandin dehydrogenase [NAD(+)] (Homo sapiens), P15428 | purified HPGD, NADH fluorescence kinetic, PGE2 substrate | Potency, µM, hits mostly inhibitors | hit rate 4.3% among 150,000 | AID 894, 2007; active = well fitted inhibition curve with a large enough effect, not every such curve was filed as active; inconclusive = small, poorly fitted or top-dose-only effect, or another doubt; inactive = no such curve, though single readings can be large or run the other way
Target sequence (P15428 whole entry, looked up): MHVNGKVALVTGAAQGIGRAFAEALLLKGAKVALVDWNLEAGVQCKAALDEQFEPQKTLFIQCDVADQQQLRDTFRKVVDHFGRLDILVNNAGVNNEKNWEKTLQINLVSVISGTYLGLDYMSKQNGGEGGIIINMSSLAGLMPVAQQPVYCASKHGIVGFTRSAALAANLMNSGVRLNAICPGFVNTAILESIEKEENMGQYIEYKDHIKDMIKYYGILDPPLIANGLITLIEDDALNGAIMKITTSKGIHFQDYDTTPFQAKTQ
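NADH formation kinetics: reaction with 30 uM PGE2 and 1 mM NAD+ (final), 20 nM enzyme, Tris-HCl pH 8 with Tween 20, after 15 min compound preincubation at room temperature. Fluorescence change, last versus first of five reads.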
Of the large screens only hits and unclear results are named; the others gave an inactive call; ! = a repeat was not active. The list is not random: actives were taken first. Their share in the collection is about 11%. Unless noted, calls follow the shape of the dose curve; as a rule, active = well fitted curve in the direction sought with a large enough effect; inconclusive = small, poorly fitted or top-dose-only effect, or another doubt; inactive = no such curve, though single readings can be large; an effect the other way counts as inactive or inconclusive.

O=C(O)CCN1C(=O)CC(N2C(=O)/C(=C/c3ccc(Cl)cc3)SC2=S)C1=O (configuration not stated)	none (no result: IMPase inh)
CSCCC(NS(=O)(=O)c1ccc(Cl)cc1)C(=O)OCC(=O)NC1CCCCC1 (configuration not stated)	none
O=C(CSc1nc2cc(C(F)(F)F)ccc2n1Cc1ccccc1)NC1CCS(=O)(=O)C1 (configuration not stated)	ALDH1A1 block inconclusive (no result: IMPase inh)
Cc1ccc(OCCn2c(COc3ccc(Cl)cc3)nc3ccccc32)cc1	none (no result: NPSR antag, IMPase Li cell, PNC assembly inh, ALDH1A1 block, HPGD inh)
C=CCOc1ccc(C2c3c(oc4ccccc4c3=O)C(=O)N2CCCN2CCOCC2)cc1 (configuration not stated)	ALDH1A1 block 18µM
S=C1NCN(Cc2ccccc2)CN1C1CCCCC1	none (no result: PNC assembly inh, IMPase inh, HPGD inh)
O=C(NCCc1ccccc1)C1CCN(S(=O)(=O)c2cccs2)CC1	PNC assembly inh inconclusive, ALDH1A1 block 10µM
O=C(C1CCC(CNS(=O)(=O)c2cccs2)CC1)N1CCCCC1 (configuration not stated)	PNC assembly inh inconclusive, ALDH1A1 block inconclusive, HPGD inh 3.2µM
COC(=O)c1ccc(N2C(=O)CC(SCCN)C2=O)cc1 (configuration not stated)	ALDH1A1 block 12.6µM
CCn1nc(C(=O)OCc2cccc(S(=O)(=O)N(C)C)c2)c2ccccc2c1=O	none (no result: IMPase Li cell, PNC assembly inh, IMPase inh, ALDH1A1 block, HPGD inh)
COc1ccccc1N=Nc1nc(-c2ccccc2)c(-c2ccccc2)[nH]1	NPSR antag 13µM, ALDH1A1 block 22µM
O=C(NNC(=S)NC1CCCCC1)c1cccs1	none (no result: IMPase inh)
Nn1c(SCC(=O)NC2CCCCC2)nnc1C1CC1	NPSR antag inconclusive, PNC assembly inh inconclusive, ALDH1A1 block 24µM
COc1ccc(OC)c(S(=O)(=O)N2c3ccccc3CC2C)c1 (configuration not stated)	none
COc1ccc(-n2c(SCC(N)=O)nc3nc4c(cc3c2=O)COC(C)(C)C4)cc1	ALDH1A1 block 3.55µM
C=CCSC1=N/C(=C\c2ccsc2)C(=O)S1	none
COc1ccc(OC)c(S(=O)(=O)N2CCC(C(=O)NCCC3=CCCCC3)CC2)c1	PNC assembly inh -100, ALDH1A1 block 22µM
CCN(CC)Cc1c(C(=O)N2CCc3ccccc3C2)nc2ccc(Cl)cn12	ALDH1A1 block 13µM (no result: PNC assembly inh, IMPase inh, HPGD inh)
O=C(NCCSc1ccccc1)c1cncc(Br)c1	ALDH1A1 block 25.1µM
CN(CC(CC(=O)Nc1nncs1)c1ccccc1)S(=O)(=O)c1ccc(Br)cc1 (configuration not stated)	NPSR antag inconclusive, PNC assembly inh inconclusive, ALDH1A1 block 13µM
CNC(=S)/N=C(\Nc1ccc(C)cc1)c1ccccc1	none (no result: IMPase Li cell, PNC assembly inh, IMPase inh, ALDH1A1 block, HPGD inh)
CN1CCCC[C@@H]1CCN1c2ccccc2Sc2ccc(S(C)=O)cc21 (some centres not stated)	HPGD inh 3.2µM! (no result: NPSR antag, PNC assembly inh)
COc1ccc(OC)c(NC(=O)c2cccc(S(=O)(=O)N(Cc3ccccc3)c3ccccc3OC)c2)c1	none (no result: IMPase inh)
CN1/C(=C\C(=O)c2cccc(S(=O)(=O)N3CCCCC3)c2)C(C)(C)c2ccccc21	PNC assembly inh -88, ALDH1A1 block inconclusive (no result: IMPase inh)
COc1ccc(NC(=O)N2CC[C@@]3(CCCN(C(=O)c4cc(C(F)(F)F)cc(C(F)(F)F)c4)C3)C2)cc1	none (no result: NPSR antag, PNC assembly inh, IMPase inh)
COc1ccccc1OCCC(=O)OCC(=O)Nc1cccc(Br)c1	none
Cc1cc(NC(=O)c2cc(-c3ccccn3)nc3ccccc23)no1	none
Cc1ccc(OCC(=O)Nc2ccc(N(C)C)cc2)cc1	none
COC(=O)c1cn(NC(=O)c2ccc([N+](=O)[O-])cc2Cl)c(=O)c2ccccc12	none (no result: PNC assembly inh, IMPase inh, HPGD inh)
O=C(NNC(=O)c1cc2cc3ccccc3nc2s1)c1cccc(C(F)(F)F)c1	ALDH1A1 block inconclusive
O=C1c2oc3ccccc3c(=O)c2C(c2cccnc2)N1CCCN1CCOCC1 (configuration not stated)	none
Cc1ccc(N(CC(=O)Nc2ccc(C)cc2C)S(=O)(=O)N2CCCC2)cc1	none
CN1CCN(S(=O)(=O)c2ccc(NC(=S)NC(=O)C(C)(C)C)cc2)CC1	ALDH1A1 block 32µM (no result: PNC assembly inh, IMPase inh, HPGD inh)
Cn1c(=O)c2c(nc(CN3CCC(C(N)=O)CC3)n2Cc2c(Cl)cccc2Cl)n(C)c1=O	PNC assembly inh inconclusive, ALDH1A1 block 14µM
CC(C)(C)SCCNC(=O)c1ccccc1	none
COc1ccccc1NS(=O)(=O)c1cc(NC(=O)c2ccc(Cl)nc2)ccc1Cl	ALDH1A1 block 25.1µM (no result: IMPase inh)
CCC(=O)NCCc1nc2ccccc2n1CC(=O)c1ccccc1	none (no result: IMPase inh)
COC(=O)CN(c1cc([N+](=O)[O-])ccc1OC)S(C)(=O)=O	ALDH1A1 block inconclusive (no result: PNC assembly inh, IMPase inh, HPGD inh)
O=C(Nc1ccccc1F)C(=Cc1sc(N2CCOCC2)nc1-c1ccccc1)C(=O)Nc1ccccc1F	PNC assembly inh inconclusive
Cc1cc(C)nc(SCC(=O)Nc2ncc(Cc3cccc(Cl)c3)s2)n1	none (no result: IMPase inh)
CCOc1cc(C)c(C(C)C)cc1S(=O)(=O)N1CCN(C)CC1	ALDH1A1 block 5µM
CC1CCN(C(=O)CSc2nnc(-c3cccnc3)n2C2CCCCC2)CC1	ALDH1A1 block inconclusive, HPGD inh 22µM
COc1ccc(S(=O)(=O)N(CC(=O)Nc2cc(C)on2)Cc2ccccc2)cc1	ALDH1A1 block inconclusive
O=C(NCc1ccccc1Cl)C1CCC(CNS(=O)(=O)c2ccc(Br)s2)CC1 (configuration not stated)	none (no result: NPSR antag, IMPase Li cell, PNC assembly inh, ALDH1A1 block, HPGD inh)
O=C(NNS(=O)(=O)c1ccccc1)c1cc2cc3ccccc3nc2s1	PNC assembly inh -106, HPGD inh inconclusive
COc1ccc(COn2c(=O)c(C)[n+]([O-])c3ccccc32)cc1OC	PNC assembly inh -111, ALDH1A1 block inconclusive
